Screening data from PubChem.
A selection: hits, their analogues and other compounds. The true share with any hit is near 7.5%.
NPC1 promoter act: activators of NPC1 promoter; AID 485313; Potency, µM (titrated, usually from 9.22 µM), without a hit: at the highest dose activation, usual class: activators; Huh7 NPC1 promoter luciferase reporter, 24 h; hit rate 2.4% among 320,000; note: % of control where 0% means no effect; nearly all actives have a fitted effect of over 60% in size
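In 1536-well qHTS, Huh7 cells harboring an NPC1 promoter–luciferase construct received compound for 24 h; activation was quantified by luminescence following luciferase reagent addition.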
FLuc counter: firefly luciferase modulation, counter-screen for miR-21 project; P08659; purified FLuc, Km substrates, luminescence inhibition; Potency, µM (doses to about 57.5 µM), for the others: top-dose activity change, negative = inhibition, hits mostly inhibitors; hit rate 6.9% among 360,000; AID 588342;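 note: plate controls were vehicle for no effect and reference inhibitor for full effect; nearly all actives have a fitted effect of over 55% in size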
Target sequence (P08659 whole entry, looked up): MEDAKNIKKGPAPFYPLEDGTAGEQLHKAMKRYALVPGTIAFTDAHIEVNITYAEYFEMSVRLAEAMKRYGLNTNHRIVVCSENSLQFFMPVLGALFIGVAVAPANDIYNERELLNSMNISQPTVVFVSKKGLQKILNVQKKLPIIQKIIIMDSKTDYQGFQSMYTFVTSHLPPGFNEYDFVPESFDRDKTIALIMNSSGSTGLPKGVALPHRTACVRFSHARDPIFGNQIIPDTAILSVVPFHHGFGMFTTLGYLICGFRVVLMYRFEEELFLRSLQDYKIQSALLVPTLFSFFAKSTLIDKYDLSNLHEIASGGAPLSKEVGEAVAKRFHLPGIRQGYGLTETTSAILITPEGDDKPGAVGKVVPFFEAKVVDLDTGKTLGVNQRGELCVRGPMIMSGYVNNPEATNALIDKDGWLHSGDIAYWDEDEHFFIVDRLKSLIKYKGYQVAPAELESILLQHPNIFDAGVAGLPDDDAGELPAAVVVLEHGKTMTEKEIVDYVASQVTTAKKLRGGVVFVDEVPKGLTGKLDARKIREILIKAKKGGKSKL
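Purified P. pyralis luciferase (10nM final) with 10uM D-luciferin and 10uM ATP (Km levels) in 50mM Tris acetate pH 7.5, 10mM Mg acetate, 0.01% Tween-20, 0.05% BSA; qHTS 6-point titration, ~60 µM downward; luminescence read.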
Luc counter: Kinase-Glo luciferase inhibition (counter-screen); Q27757; Kinase-Glo luciferase, ATP luminescence, 8 min; Potency, µM (doses to about 38.3 µM), inactives show at the top dose activity change, negative = inhibition, hits mostly inhibitors; hit rate 0.28% among 200,000; note: % is set by controls: 0 for no effect and ±100 for the full control effect; nearly all actives have a fitted effect of over 60% in size
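Compound is pinned into ATP-containing buffer (10 uM ATP, imidazole pH 7.2, 7 mM MgCl2). Kinase-Glo luciferase reagent is then added. Light output is recorded following an 8-min room-temperature incubation.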
SMN2 splice up: SMN2 splice variant enhancement; HEK293 SMN2-luciferase splicing reporter, luminescence, 30-36 h; Potency, µM (titrated, usually from 46.1 µM), inactives show at the top dose activity change, positive = activation, usual class: activators; hit rate 2.8% among 210,000; note: % of control where 0% means no effect; nearly all actives have a fitted effect of over 55% in size
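qHTS luciferase splicing reporter: luminescence rises when SMN2 exon 7 is included in transfected HEK293 cells. Compound exposure lasted 30-36 h at 37C, with 4.5 mM final sodium butyrate as control, followed by a ONE-Glo read.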
ELG1 genotox: genotoxicity induction in ELG1-luciferase HEK293T cells; Potency, µM (highest dose often 46 µM), inactives show at the top dose activity change, positive = activation, most hits filed as activators; hit rate 1.3% among 330,000; HEK293T ELG1-luciferase reporter, luminescence, 16 h; note: % of control where 0% means no effect; nearly all actives have a fitted effect of over 60% in size
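ELG1-luciferase HEK293T cells, 2,000/well; compound pinned in; 16 hr, 37 °C, 5% CO2; ONE-Glo, 30 min RT; luminescence on CCD imager.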
Rab9 promoter act: activates the Rab9 promoter; Huh7 Rab9 promoter-luciferase reporter, luminescence, 24 h; Potency, µM (titrated, usually from 9.22 µM), for the others: at the highest dose activation, negative = inhibition, actives largely listed as activators; hit rate 2.8% among 320,000; AID 485297; note: % of control where 0% means no effect; nearly all actives have a fitted effect of over 60% in size
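Rab9 promoter-driven luciferase in stably transfected Huh7 cells; 1500 cells/well rested 2 h, exposed to compound in DMSO for 24 h at 37 °C, 5% CO2. Luminescence read 10 min after adding luciferase reagent at ambient temperature.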
* marks the source's active call; other numbers are inactive results; [ ] = another dose, or the depositor's remark. Calls come from the whole dose curve; as a rule, active = well fitted curve in the direction sought with a large enough effect; inconclusive = small, poorly fitted or top-dose-only effect, or another doubt; inactive = no such curve, though single readings can be large; an effect the other way counts as inactive or inconclusive. Potency is the fitted concentration of half-maximal effect.

COc1ccc(-c2nnc(SCC(=O)Nc3cc(C)on3)o2)cc1 was read as NPC1 promoter act 16%, FLuc counter -9%, Luc counter 2%, SMN2 splice up 20µM*, ELG1 genotox 12% and Rab9 promoter act 27%.
Screening Cc1ccc(C(=O)Nc2ccc3nc(C)sc3c2)s1 returned NPC1 promoter act 2.2µM*, FLuc counter 6.7µM*, Luc counter -5%, SMN2 splice up 13µM*, ELG1 genotox inconclusive and Rab9 promoter act 1.8µM*.
For Cc1ccc(CNc2ccc(-c3nc(C(C)C)no3)cc2[N+](=O)[O-])cc1 the results were FLuc counter -1%.
`Cc1cccc(N2CCN(C(=O)Cc3c(C(=O)O)c(C)cn3C)CC2)c1C` gave FLuc counter -19%.
Screening Nc1ccc(C(=O)N/N=C/c2sc(N3CCOCC3)nc2-c2ccccc2)cc1 returned NPC1 promoter act 0%, FLuc counter inconclusive, Luc counter -5%, SMN2 splice up inconclusive, ELG1 genotox 5% and Rab9 promoter act -1%.
Screening O=C(N/N=C/c1cccc(NC(=O)c2ccc(Cl)cc2)c1)c1ccc(O)cc1 returned NPC1 promoter act 2.5µM*, FLuc counter 1.3µM*, ELG1 genotox -2% and Rab9 promoter act 4µM*.
For COc1ccc(-n2c(N)c(C(=O)NCc3ccco3)sc2=S)cc1 the results were NPC1 promoter act -1%, FLuc counter -2%, Luc counter 1%, SMN2 splice up -2%, ELG1 genotox inconclusive and Rab9 promoter act 4.5µM*.
For COc1cc2c(cc1OC)n(CC(=O)c1ccc(C)cc1C)c(=O)n1nc(CCn3nc(C)cc3C)nc21 the results were FLuc counter -3%.
Screening CCN(C(=O)Cn1c(=O)oc2cc(S(=O)(=O)N3CCCCC3)ccc21)c1ccccc1 returned FLuc counter -7% and SMN2 splice up -8%.
`CC(=O)NCCC(=O)N1CCCC(CNC(=O)c2ccc(-c3ccccc3)cc2)C1` (stereo not drawn) gave NPC1 promoter act -4%, FLuc counter 15µM*, Luc counter -3%, SMN2 splice up -3%, ELG1 genotox 9% and Rab9 promoter act 11%.
COc1ccc2[nH]c(C(=O)N3CCN(Cc4ccccc4)CC3)cc2c1OC was read as NPC1 promoter act 1%, FLuc counter 15µM*, ELG1 genotox 6% and Rab9 promoter act 4%.
O=C(c1cc(-c2ccc3c(c2)OCO3)on1)N1CCN(c2ccccc2)CC1 was read as NPC1 promoter act 2.8µM*, FLuc counter 3.8µM*, Luc counter -21%, SMN2 splice up -27%, ELG1 genotox inconclusive and Rab9 promoter act inconclusive.
`C[C@]12CC[C@@H]3c4ccc(O)cc4CC[C@H]3[C@@H]1CC[C@H]2O` gave Luc counter 0%[39.9 µM].
For CCCCCNc1nc(-c2ccccc2)cs1 the results were NPC1 promoter act 4µM*, FLuc counter 1.9µM*, Luc counter -6%, SMN2 splice up 20%, ELG1 genotox 7.3µM* and Rab9 promoter act 2.8µM*.
`CC(C)c1ccc(NC(=O)COc2ccc(F)cc2C(=O)c2cnn(-c3ccccc3)c2)cc1` gave NPC1 promoter act 0%, FLuc counter 9.5µM*, Luc counter -7%, SMN2 splice up inconclusive, ELG1 genotox 16% and Rab9 promoter act inconclusive.
Screening NNc1nc(-c2ccccc2Cl)nc2sc3c(c12)CCCC3 returned NPC1 promoter act inconclusive, FLuc counter 0.95µM*, Luc counter 2%, ELG1 genotox inconclusive and Rab9 promoter act inconclusive.
For Cn1c(NCCCCO)nc2c1c(=O)n(Cc1ccc(Cl)cc1)c(=O)n2C the results were FLuc counter 3% and SMN2 splice up 4%.
`COc1ccc(-c2cc3onc(-c4c(Cl)cccc4Cl)c3c(=O)n2C)cc1` gave NPC1 promoter act -1%, FLuc counter inconclusive, ELG1 genotox -4% and Rab9 promoter act 1%.
